Data reported in PubChem BioAssay (Tox21).
A number with no mark means an inactive call. Records with an inconclusive call do not appear. Calls of active or inactive are those of the source. Calls follow the shape of the dose curve; as a rule, active = well fitted curve in the direction sought with a large enough effect in the repeat runs; inconclusive = weak or mixed curves; inactive = no such curve, though single readings can be large; an effect the other way counts as inactive or inconclusive.

Experiment: Caspase-3/7 induction in CHO-K1 cells by small molecules, qHTS cell viability counter screen (AID 1346979); also: nearly all actives have a fitted effect of over 35% in size
Conditions: CellTiter-Fluor fluorescence, 17 h; series mostly up to 92.4 µM; activity change, negative = cytotoxicity: at the top concentration
Method in brief: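 To flag cytotoxic compounds, treated CHO-K1 wild-type cells were given CellTiter-Fluor at 16hr and read fluorescently after 1hr at 37C; the caspase-3/7 luminescence was measured in these same wells.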
% is scaled to controls: 0 for no effect and ±100 for the full control effect; potency is read from the fitted curve at half-maximal effect.

SMILES | activity change, negative = cytotoxicity | Potency
[C-]1=CC=CC1.[Cl][Zr+2][Cl].c1cc[cH-]c1 | 2.35% | 
Fc1ccc(C(OCCN2CCN(CCCc3ccccc3)CC2)c2ccc(F)cc2)cc1 |  | 11.9 µM (active)
O=[N+]([O-])[O-].[Tl+] |  | 61.6 µM (active)
O=C(N[C@@H]1N=C(c2ccccc2F)c2cccc3c2N(CC3)C1=O)c1cc2ccccc2[nH]1 | -7.56% [at 42.5 µM] | 
CCN1CCC2(CC1)COc1cc3c(cc12)N(C(=O)c1ccc(-c2ccc(-c4nnc(C)o4)cc2C)cc1)CC3 |  | 25.2 µM (active)
COc1ccc2[nH]cc(CCN(C(C)C)C(C)C)c2c1 | -7.48% | 
C1=CCC=C1 | 5.69% | 

Experiment: Caspase-3/7 induction in CHO-K1 cells by small molecules, qHTS assay (AID 1346980); also: nearly all actives have a fitted effect of over 15% in size
Conditions: CHO-K1 caspase-3/7 induction, Caspase-Glo luminescence, 17 h; series mostly up to 92.4 µM; caspase-3/7 activation: at the top concentration
Method in brief: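 Wild-type CHO-K1 cells exposed to compounds for 17hr at 37 C, 5% CO2. Caspase-3/7 activity then measured by Caspase-Glo 3/7 luminescence after 30min at room temperature.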

SMILES | caspase-3/7 activation | Potency
[C-]1=CC=CC1.[Cl][Zr+2][Cl].c1cc[cH-]c1 | -0.0312% | 
C[C@@H]1CC2=CC(=O)CC[C@@H]2[C@H]2CC[C@@]3(C)[C@@H](CC[C@]3(C)O)[C@@H]21 | -1.3% [at 42.5 µM] | 
CC(Cc1ccc2c(c1)OCO2)NO (centres undefined) | -0.208% | 
CCO/N=C(\CC)C1=C(O)CC(c2c(C)cc(C)cc2C)CC1=O (centres undefined) | 1.12% | 
COP(=S)(OC)Oc1nc(Cl)c(Cl)cc1Cl | -1.65% | 
CC(=O)C(Cl)C(=O)N(C)C (centres undefined) | 0.665% | 
c1ccc2c(c1)cc1ccc3cccc4ccc2c1c34 | -0.592% | 
CCOP(=S)(OCC)SC(CCl)N1C(=O)c2ccccc2C1=O (centres undefined) | -1.27% | 
Fc1ccc(C(OCCN2CCN(CCCc3ccccc3)CC2)c2ccc(F)cc2)cc1 |  | 23.7 µM (active)
COC(=O)c1cc(Oc2ccc(Cl)cc2Cl)ccc1[N+](=O)[O-] | -1.96% | 
CC(C)=CC1C(C(=O)OC(C#N)c2cccc(Oc3ccccc3)c2)C1(C)C (centres undefined) | -0.84% | 
N#Cc1c2ccccc2cc2ccccc12 | 0.413% | 
Clc1ccc(C(Cl)(Cl)Cl)cc1Cl | -1.02% | 
O=C(N[C@@H]1N=C(c2ccccc2F)c2cccc3c2N(CC3)C1=O)c1cc2ccccc2[nH]1 | 0.0619% [at 42.5 µM] | 
CC1(C)C(C=C(Cl)Cl)C1C(=O)OC(C#N)c1ccc(F)c(Oc2ccccc2)c1 (centres undefined) | -1.98% | 
CSC(=O)c1c(C(F)F)nc(C(F)(F)F)c(C(=O)SC)c1CC(C)C | 8.27% | 
Nc1nc(N)c(N)c(N)n1 | 0.428% | 
Nc1ccc(Cl)cc1C(=O)c1ccccc1F | 6.4% [at 42.5 µM] | 
CCc1cccc(C)c1N(C(=O)CCl)[C@@H](C)COC | 7.38% | 
CCOC(=O)CCN(SN(C)C(=O)Oc1cccc2c1OC(C)(C)C2)C(C)C | 1.92% | 
COc1ccc2[nH]cc(CCN(C(C)C)C(C)C)c2c1 | 0.256% | 
CCC(C)c1cccc(C(C)CC)c1O (centres undefined) | 10.2% | 
Cc1c([N+](=O)[O-])c(C)c([N+](=O)[O-])c(C(C)(C)C)c1[N+](=O)[O-] | 0.285% | 
Oc1cc(Cl)cc(Cl)c1 | 0.906% | 
C1=CCC=C1 | 0.507% | 
COP(=O)(OC)O/C(=C\Cl)c1cc(Cl)c(Cl)cc1Cl | -0.0784% | 
Brc1ccc(Oc2ccc(Br)cc2Br)c(Br)c1 | -2.1% | 
